Molecules are shown by their SMILES. The campaign covered roughly 310,000 compounds. About 14,000 (4.5%) showed an effect of 50% or more. Effects have a minus sign here. Shown is part of a subset that was picked to be rich in strong results.
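Note: peak tail current of the secondary pulse compared with the same well before compound.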

For this assay, the target named is human ether-à-go-go-related gene (hERG) potassium channel (human, UniProt Q12809). The assay is described as follows: primary screen, population patch clamp on CHO cells stably expressing hERG; higher = less effect of the substance.
human ether-à-go-go-related gene (hERG) potassium channel, sequence (Q12809 whole entry, looked up): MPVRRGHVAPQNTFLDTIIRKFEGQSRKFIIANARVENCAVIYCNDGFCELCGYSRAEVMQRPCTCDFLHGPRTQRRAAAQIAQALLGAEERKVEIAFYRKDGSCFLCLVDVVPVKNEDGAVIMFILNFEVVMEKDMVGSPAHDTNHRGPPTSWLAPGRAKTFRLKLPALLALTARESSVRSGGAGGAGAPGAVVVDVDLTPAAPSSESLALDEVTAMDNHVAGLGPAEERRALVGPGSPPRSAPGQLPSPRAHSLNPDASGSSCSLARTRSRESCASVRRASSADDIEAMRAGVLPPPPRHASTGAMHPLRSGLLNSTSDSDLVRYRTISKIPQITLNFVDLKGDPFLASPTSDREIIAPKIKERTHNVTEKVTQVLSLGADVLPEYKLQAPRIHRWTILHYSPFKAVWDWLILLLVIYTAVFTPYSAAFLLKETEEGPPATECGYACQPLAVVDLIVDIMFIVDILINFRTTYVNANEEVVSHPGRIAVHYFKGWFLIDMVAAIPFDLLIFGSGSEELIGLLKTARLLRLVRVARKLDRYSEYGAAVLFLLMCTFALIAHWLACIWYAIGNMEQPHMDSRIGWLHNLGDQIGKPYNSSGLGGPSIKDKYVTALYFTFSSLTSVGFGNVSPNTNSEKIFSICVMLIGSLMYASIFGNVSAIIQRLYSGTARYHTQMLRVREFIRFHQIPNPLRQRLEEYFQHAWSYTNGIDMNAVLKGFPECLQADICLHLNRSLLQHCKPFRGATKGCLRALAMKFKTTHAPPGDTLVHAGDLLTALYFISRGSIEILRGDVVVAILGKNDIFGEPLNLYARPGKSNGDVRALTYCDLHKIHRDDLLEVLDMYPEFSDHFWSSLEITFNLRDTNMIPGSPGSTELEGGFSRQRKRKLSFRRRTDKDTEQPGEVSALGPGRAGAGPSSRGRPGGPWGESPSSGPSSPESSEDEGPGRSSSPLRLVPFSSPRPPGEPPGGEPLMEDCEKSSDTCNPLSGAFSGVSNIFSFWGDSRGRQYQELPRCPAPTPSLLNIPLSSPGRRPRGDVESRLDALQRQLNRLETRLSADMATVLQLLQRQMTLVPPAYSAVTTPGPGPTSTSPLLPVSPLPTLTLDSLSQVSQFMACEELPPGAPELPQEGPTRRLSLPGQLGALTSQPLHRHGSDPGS
On to `Cc1noc(C)c1COC(=O)COc1ccc(C#N)cc1`, for which the “hERG current change (%, negative = inhibition) at 10uM” value is given as 2.8%. Under `COc1ccc(/C=C/C(=O)NC(=S)N2CCN(c3ccccn3)CC2)cc1` stands -6.85%. As for `Cc1ccc(S(=O)(=O)NC(C)(C)CSc2nncn2N)cc1`, the “hERG current change (%, negative = inhibition) at 10uM” value is 9.75%. Consider `COc1ccc(Cc2nnc(NC(=O)c3ccc(Cl)c([N+](=O)[O-])c3)s2)cc1`, for which the “hERG current change (%, negative = inhibition) at 10uM” value is 15%. In the case of `Cc1cc(OCC(=O)NCc2ccncc2)c2c3c(c(=O)oc2c1)CCCC3` it was -62.2%. Under `CCOc1cccc(CN2CCC(CCC(=O)NC3CC3)CC2)c1O` stands -70.3%; under `O=C(N/N=C/c1ccc[nH]1)c1cc(-c2cccs2)nc2ccccc12`, 0.659%. Consider `NC(=O)c1ccccc1NC(=O)CN1CCCCCC1`, for which the “hERG current change (%, negative = inhibition) at 10uM” value stood at 11.1%. Turning to `O=C(COc1ccc2cc(Br)ccc2c1)N1CCCC1`, the “hERG current change (%, negative = inhibition) at 10uM” value is on record as -50.1%.

For the compound `CCCCCCCCCCCCCCCC[n+]1cccc(C(=O)N(CC)CC)c1.[Br-]`, the “hERG current change (%, negative = inhibition) at 10uM” value is reported as -69.7%. Under `Cc1ccc(CCSCC(=O)O)cn1` stands 18.9%; under `Cc1ccccc1-n1nc2c(c1NC(=O)c1ccc(Br)o1)CSC2`, -7.03%. Under `COCCn1nnnc1C(c1ccc(Cl)cc1)N1CCN(C(=O)c2ccco2)CC1.Cl` (centres unmarked) stands -22.4%. As to `CCNc1nc(=S)nc(NC(C)C)[nH]1`, the “hERG current change (%, negative = inhibition) at 10uM” value stood at 29.6%. `Cc1ccc(C(=O)NNC(=O)c2ccc(-n3cncn3)c([N+](=O)[O-])c2)cc1`: the “hERG current change (%, negative = inhibition) at 10uM” value was 12.2%. Under `OCCc1ccc(O)c(-n2nc3ccccc3n2)c1` stands -17.1%.

With `CCOC(=O)N1CCN(C(=O)c2cc3cc(C)ccc3[nH]2)CC1`, the “hERG current change (%, negative = inhibition) at 10uM” value is given as -7.43%. In the case of `CC1=C(C(=O)N2CCCC(CCC(=O)NCc3ccc(F)c(F)c3)C2)OCCO1` (centres unmarked) it was 3.36%. With `Cc1cc(C)cc(NC(=O)CN2CCc3ccccc3C2)c1`, the “hERG current change (%, negative = inhibition) at 10uM” value is -10.2%. Regarding `Cc1cccc(-c2nc(CS(=O)CC(=O)NC3CCCCC3)c(C)o2)c1` (centres unmarked), the “hERG current change (%, negative = inhibition) at 10uM” value was found to be -3.93%.

On to `CC1CCCCC1NC(=O)CN(C)S(=O)(=O)c1cccc2cccnc12` (centres unmarked), for which the “hERG current change (%, negative = inhibition) at 10uM” value was -0.115%.

As for `Cc1ccc(S(=O)(=O)N2CCCC(c3nnc4n3-c3ccccc3SC4)C2)cc1` (centres unmarked), the “hERG current change (%, negative = inhibition) at 10uM” value is on record as -92.8%.

`O=C(c1ccco1)N1CCN(CCCCN2C(=O)c3ccccc3C2=O)CC1`: the “hERG current change (%, negative = inhibition) at 10uM” value is -40%. In the case of `Cc1ccc(NC(=O)CN2CCN(Cc3ccccc3)CC2)cc1F` it was -71.2%; in that of `CC(CCc1ccccc1)NC(=O)CNC(=O)c1cccs1` (centres unmarked), -5.72%.

Regarding `Cc1c(C)c2ccc(O[C@@H]3O[C@H](CO)[C@@H](O)[C@H](O)[C@H]3O)c(C)c2oc1=O`, the “hERG current change (%, negative = inhibition) at 10uM” value was 11.7%. In the case of `CCOCCCN(C(=O)c1snc(C(N)=O)c1N)C(C(=O)NCCC(C)C)c1ccc(Cl)cc1` (centres unmarked) it was -68.1%; in that of `O=c1c2[nH]c3cccc(Cl)c3c2ncn1CCN1CCCCC1`, -21.9%.

In the case of `CC1(C)CC(=O)C(C=NCCN2CCN(C(=O)Cc3ccccc3)CC2)=C(O)C1`, the “hERG current change (%, negative = inhibition) at 10uM” value is recorded as -24.8%. Under `O=C(Nc1c2c(nn1-c1ccc(F)cc1)CS(=O)C2)c1ccc(S(=O)(=O)N2CCOCC2)cc1` (centres unmarked) stands 21.9%; under `COC(=O)c1ccc(NC(=O)C2CCCN(S(=O)(=O)c3cnc[nH]3)C2)cc1` (centres unmarked), 3.35%; under `CCCNC(=O)c1onc(CS(=O)(=O)c2cccc(OC)c2)c1C(=O)NCCC`, -12.5%.

Take `COc1ccc(-c2nc3ccccc3c(=O)n2CCCN2CCOCC2)cc1`: the “hERG current change (%, negative = inhibition) at 10uM” value is 6.17%. In the case of `COc1ccccc1C(=O)NCc1ccccn1` it was 18.4%; in that of `CCCN1CCC(=O)N([C@H](COc2ccccc2)Cc2ccccc2)CC1`, -68.1%. In the case of `O=C(c1ccc(CN2CCc3ccccc3C2)cc1)N1CCN(c2ccccc2)CC1` it was -46.3%; in that of `O=C1NC(=NCc2ccccc2)S/C1=C\c1ccccc1`, 23.8%; in that of `CCOc1ccc2nc(N3CCCC(C(=O)NCCCN4C(C)CCCC4C)C3)sc2c1` (centres unmarked), -54.7%.

Consider `COc1cc(/C=N/NC(=O)C(=O)NCc2cccnc2)cc(OC)c1OC`, for which the “hERG current change (%, negative = inhibition) at 10uM” value is given as 5.17%. `CC(C)N1C(=O)CCC1C(=O)N1CCC(Cc2ccccc2)CC1` (centres unmarked): the “hERG current change (%, negative = inhibition) at 10uM” value was found to be -25.3%. In the case of `COc1ccc2[nH]c(=O)c(-c3nnn(-c4ccccc4)n3)cc2c1` it was -1.01%; in that of `COc1cc(-c2csc(N3CCOCC3)n2)cc(OC)c1OC`, 13.3%; in that of `CCCCCN(C(=O)CCC(=O)OCCOc1ccccc1Cl)c1c(N)n(CCCC)c(=O)[nH]c1=O`, -41.3%. Regarding `COc1ccc(S(=O)(=O)N2CCCC2C(=O)NCc2ccccc2Cl)cc1` (centres unmarked), the “hERG current change (%, negative = inhibition) at 10uM” value is recorded as -12.4%. For the compound `COc1ccccc1CNC(=O)c1ccc(N(C)S(=O)(=O)c2ccc(C)cc2)cc1`, the “hERG current change (%, negative = inhibition) at 10uM” value was 17.5%. Under `O=C(CSc1nnc(-c2cccnc2)n1Cc1ccco1)c1ccc2ccccc2c1` stands -45.6%. Consider `CCN1CCN(Cc2cccc(Oc3ccc(Cl)cc3)c2)CC1`, for which the “hERG current change (%, negative = inhibition) at 10uM” value is reported as -56.9%.

On to `Cc1ccc(N(CC(=O)NCc2ccco2)C(=O)CCC(=O)Nc2nccs2)c(C)c1`, for which the “hERG current change (%, negative = inhibition) at 10uM” value is recorded as -22.5%.

For the compound `COC(=O)c1ccc(-n2cnc(Cl)n2)c(F)c1`, the “hERG current change (%, negative = inhibition) at 10uM” value was -7.27%. In the case of `O=C(O)C(=O)O.O=[N+]([O-])c1ccccc1CN1CCN(Cc2c[nH]c3ccccc23)CC1` it was -24.2%. With `CCN1CCN(C(=O)C2CCN(c3nnc(C)c4c(C)n(-c5ccc(C)cc5)nc34)CC2)CC1`, the “hERG current change (%, negative = inhibition) at 10uM” value is reported as 3.86%. Under `O=C(CCN1CCN(c2ccccc2)CC1)NNC(=O)Cc1ccccc1Cl` stands 5.76%; under `Cc1ccc2nc(N(CCN(C)C)C(=O)/C=C/c3cccs3)sc2c1.Cl`, -40.3%. Turning to `O=C(Nc1ccc(Cl)cc1)c1cc(S(=O)(=O)N2CCOCC2)cs1`, the “hERG current change (%, negative = inhibition) at 10uM” value is given as -51.2%. Under `COc1cc(C2C(C(=O)c3ccc(C)o3)=C(O)C(=O)N2Cc2cccnc2)ccc1O` (centres unmarked) stands 10.9%. For the compound `COC(=O)c1cc(N2CCNCC2)nc2ccccc12.Cl`, the “hERG current change (%, negative = inhibition) at 10uM” value is on record as -17%. `CCOC(=O)Cc1nnc(NC(=O)CSc2ncc(-c3ccccc3)nn2)s1`: the “hERG current change (%, negative = inhibition) at 10uM” value was -58.7%. For `CN(CC(=O)Nc1ccc(F)c(F)c1F)C(=O)C1CCC1`, the “hERG current change (%, negative = inhibition) at 10uM” value amounted to 9.13%. For the compound `COc1ccc(NC(=O)CN2CCN(c3ccc(F)cc3)CC2)cc1`, the “hERG current change (%, negative = inhibition) at 10uM” value was determined as -4.62%. On to `CCNC(=O)NC(=O)COC(=O)c1ccccc1SCC(=O)NC(=O)NCC`, for which the “hERG current change (%, negative = inhibition) at 10uM” value is 3.64%.

In the case of `Cc1cc(C)n(CCCNC(=O)Cn2nnnc2CN2C[C@@H](C)O[C@@H](C)C2)n1`, the “hERG current change (%, negative = inhibition) at 10uM” value stood at 6.72%.

In the case of `Cn1c(=O)c2c(ncn2CC(=O)N2CCN(c3ccc(F)cc3)CC2)n(C)c1=O`, the “hERG current change (%, negative = inhibition) at 10uM” value is recorded as -23.4%. Under `CCN1CC(CN(C)Cc2cn(-c3cccc(C)c3)nc2-c2cccc(F)c2)CC1=O` (centres unmarked) stands -31.7%; under `Cc1cc(S(=O)(=O)Nc2nc(CN3CCOCC3)nc3sc4c(c23)CCCC4)ccc1F`, -17.2%; under `Cc1ccccc1C(NC(N)=O)c1ccccc1` (centres unmarked), 0.289%. For the compound `COc1ccc(-c2ccc(C#N)c(SCC(=O)Nc3sc4c(c3C#N)CCC4)n2)cc1OC`, the “hERG current change (%, negative = inhibition) at 10uM” value is recorded as 10.3%. Under `CN1C2CCC1CC(OC(=O)c1cc(Cl)cc(Cl)c1)C2.Cl` (centres unmarked) stands -57.4%; under `CCS(=O)(=O)NCc1nnc2n1-c1ccc(Br)cc1C(c1ccccc1Cl)=NC2`, -49%.

For the compound `C=CCn1c(SCC(=O)N(CC)C2CCS(=O)(=O)C2)nnc1-c1ccccc1` (centres unmarked), the “hERG current change (%, negative = inhibition) at 10uM” value is -2.7%. In the case of `CC(=O)c1c(O)cc(C)oc1=O` it was 25.5%; in that of `Nc1nccnc1C(=O)OCC(=O)Nc1ccc2[nH]c(=O)[nH]c2c1`, 17%; in that of `CC(=O)Nc1ccc(/C=N/NC(=S)NC(C)C)cc1`, 21.3%.

Turning to `O=C(NC1CCCCC1)C1CC=CCC1C(=O)OCC(Cl)=C(Cl)Cl` (centres unmarked), the “hERG current change (%, negative = inhibition) at 10uM” value was -20.7%. Take `COc1ccc(S(=O)(=O)NCc2ccco2)cc1-c1nnc2c3ccccc3c(C)nn12`: the “hERG current change (%, negative = inhibition) at 10uM” value is given as -50.3%. For `O=C(COc1ccccc1)N1CCN(S(=O)(=O)c2ccc(Cl)cc2)CC1`, the “hERG current change (%, negative = inhibition) at 10uM” value was found to be -2.27%. Regarding `O=C(CSc1nc2ccccc2c(=O)n1CC1CCCO1)NCCc1ccccc1` (centres unmarked), the “hERG current change (%, negative = inhibition) at 10uM” value is given as 7.48%. Under `Nc1nc(CN2CCN(c3ccccc3F)CC2)nc(Nc2ccccc2)n1` stands -57.1%; under `CCN(CC)c1ncnnc1-c1ccccc1`, 15.9%; under `COc1cccc(NC(=O)CSc2nc(C3CC3)nc3ccccc23)c1`, 4.75%. On to `O=C(C[n+]1cccc(NC(=O)c2ccccc2)c1)c1cccc([N+](=O)[O-])c1.[Br-]`, for which the “hERG current change (%, negative = inhibition) at 10uM” value is -76.3%. Under `CNCC(O)COc1ccccc1` (centres unmarked) stands -5.69%; under `CCc1ccc(C(=O)c2cnc3ccc(OC)cc3c2N2CCN(CC)CC2)cc1`, -67.7%. Regarding `COc1ccc(Cl)cc1C(=O)OCC(=O)NCCNC(=O)COC(=O)c1cc(Cl)ccc1OC`, the “hERG current change (%, negative = inhibition) at 10uM” value is -71.6%.

For the compound `Cc1cc(C)n2cc(CSc3nncn3C)nc2n1`, the “hERG current change (%, negative = inhibition) at 10uM” value was 17.2%. In the case of `COc1ccc(OCc2cc(C(=O)NCC(C)(C)N3CCOCC3)no2)c(Cl)c1` it was -31.8%; in that of `CCC(C)(C)n1nnnc1C(c1cc2ccc(C)cc2[nH]c1=O)N(Cc1cccnc1)Cc1ccco1` (centres unmarked), -60.6%; in that of `c1ccc2c(c1)nc(NC1CCCCC1)c1nncn12`, -35.2%. In the case of `O=C(Nc1ccc(OC(F)F)c(Cl)c1)c1cccc(OC(F)F)c1`, the “hERG current change (%, negative = inhibition) at 10uM” value was -61.7%. Under `Cc1cc(NC(=O)CCN2C(=O)C3C4C=CC(C4)C3C2=O)c2ccccc2n1` (centres unmarked) stands 7.51%.

(Values after PMC4336329 (PLoS ONE, 2015).)
